From the supplement of paper PMC7156485 come the findings set out here.
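Further: TDF denotes transformed human dermal fibroblasts of mesenchymal origin.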

In this test the test system is HCC1569. Kind of test: cell number relative to DMSO (% of DMSO); higher = more cells (less growth inhibition / toxicity). Particulars: concentration: 10 µM; 24 h. In short, it runs like this:
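HCC1569 and TDF cells were seeded at 800 per well in 384-well plates in RPMI with 10% FBS and treated with compounds at 10 µM for 24 h at 37 °C, in triplicate. After fixation in 3.7% formaldehyde, cells were stained with a rabbit anti-H1.0 antibody, an AlexaFluor 647 secondary and DAPI, and six fields per well were imaged at ×10. H1.0 nuclear intensity or cell number is given as percent of the plate control, using the median of replicates, with HCC1569 values smoothed for positional effects.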
`CC1=NN(c2ccc(C(=O)O)cc2)C(=O)/C1=C\c1ccc(-c2cc(C)c(C)cc2[N+](=O)[O-])o1` returned a cell number of 89.5.

For the compound `COc1ccc(CN(CCN(C)C)c2ccccn2)cc1.O=C(O)C=CC(=O)O` [Pyrilamine maleate], the cell number was 103.

Regarding `O=C(O)C1=CC(=C(c2ccc(O)c(C(=O)O)c2)c2ccc(O)c(C(=O)O)c2)C=CC1=O` [Aurintricarboxylic acid], the cell number turned out to be 102.

The compound `COC(C(=O)C(O)C(C)O)C1Cc2cc3cc(OC4CC(OC5CC(O)C(O)C(C)O5)C(O)C(C)O4)c(C)c(O)c3c(O)c2C(=O)C1OC1CC(OC2CC(OC3CC(C)(O)C(O)C(C)O3)C(O)C(C)O2)C(O)C(C)O1` (stereo not given) [Plicamycin] gave a cell number of 60.8.

Turning to `CC(=O)OC1CC2CCC3C(CCC4(C)C3CC([N+]3(C)CCCCC3)C4OC(C)=O)C2(C)CC1N1CCCCC1` (stereo not given) [Vecuronium], the cell number is 103.

In turn, `Nc1ccc(-c2cccc3c(=O)cc(N4CCOCC4)oc23)cc1` registered a cell number of 78.1.

Regarding `Cc1cc(C(C)(C)C)c(O)c(C)c1CC1=NCCN1.Cl` [Oxymetazoline hydrochloride], the cell number was found to be 104.

Take `c1ccc(-c2n[nH]c3c2oc2ccccc23)cc1`: the cell number was found to be 101.

`CC(C)(C)c1nc2c3cc[nH]c(=O)c3c3cc(F)ccc3c2[nH]1` [JAK Inhibitor I] showed a cell number of 99.8.

Take `CC1=c2[nH]c3c(c2CCN1)C=CC(=O)C=3.Cl.O.O`: the cell number was found to be 98.2.

Turning to `CC(C)C[C@@H](C(=O)O)c1cc(-c2ccc(C(F)(F)F)cc2)cc(-c2ccc(C(F)(F)F)cc2)c1`, the cell number amounted to 98.7.

In turn, `CCCCCCCCc1ccc(CCC(N)(CO)CO)cc1.Cl` returned a cell number of 13.6.

Consider `C[C@H](C#Cc1ccc(Cc2ccc(F)cc2)s1)N(O)C(N)=O`, for which the cell number was 98.

Turning to `COc1cccc2oc(-c3ccccc3)cc(=O)c12` [5-Methoxyflavone], the cell number turned out to be 99.7.

`Cl.Cn1c(=O)c(Oc2ccc(F)cc2F)cc2cnc(NC3CCOCC3)nc21` gave a cell number of 99.9.

Turning to `CCCCCC(O)C=CC1C(O)CC(O)C1CC=CCCCC(=O)O` (racemic), the cell number is 106.

Consider `CC(C)(C=O)Cc1cc(C(C)(C)C)c(O)c(C(C)(C)C)c1`, for which the cell number amounted to 109.

`C[C@H](c1ccc(F)cc1CCCC(=O)O)N(c1cc(F)ccc1F)S(=O)(=O)c1ccc(Cl)cc1` registered a cell number of 99.7.

In turn, `NC(C(=O)O)C1CC1C(=O)O` [(2S,1'S,2'S)-2-(carboxycyclopropyl)glycine] yielded a cell number of 105.

Compound `CCCCC1=NC2(CCCC2)C(=O)N1Cc1ccc(-c2ccccc2-c2nn[nH]n2)cc1` returned a cell number of 101.

`c1ccc(-c2[nH]ncc2-c2ccnc3ccccc23)nc1` came in with a cell number of 98.

With `CC1OC(OCC2OC(Oc3c(-c4ccc(O)c(O)c4)oc4cc(O)cc(O)c4c3=O)C(O)C(O)C2O)C(O)C(O)C1O` (stereo not given) [Rutin], the cell number stood at 107.

In the case of `Oc1cc(O)c2c(c1)OC(c1ccc(O)c(O)c1)C(O)C2` (single isomer, unassigned; (-)) [(-)-Epicatechin], the cell number was determined as 102.

Take `COc1ccc(S(=O)(=O)N2CCC[C@H]2C(=O)Nc2cc(C)cc(C)c2)cc1`: the cell number worked out at 101.

`Nc1ncnc2c1ncn2C1CCCC1` [9-cyclopentyladenine]: the cell number is 102.

`CC1(NC(=O)CBr)CCC(C(C)(C)NCC(O)COc2cccc3[nH]ccc23)CC1` (racemic) had a cell number of 95.8.

Consider `COc1ccc2c(c1)c(CC(=O)OCC(=O)O)c(C)n2C(=O)c1ccc(Cl)cc1` [Acemetacin], for which the cell number is 96.5.

In turn, `COc1c(O)cc(O)c2c(=O)cc(-c3ccccc3)oc12` [Wogonin] displayed a cell number of 100.

As to `CCC1C(=O)OCC1Cc1cncn1C.O=[N+]([O-])O` (stereo not given) [Pilocarpine nitrate], the cell number was found to be 98.

Turning to `NC(Cc1cccc(-c2ccccc2CP(=O)(O)O)c1)C(=O)O` (stereo not drawn) [Phenylbenzene-omega-phosphono-alpha-amino acid], the cell number turned out to be 99.4.

In turn, `CNC1C(OC2C(OC3C(O)C(O)C(N=C(N)N)C(O)C3N=C(N)N)OC(C)C2(O)C=O)OC(CO)C(O)C1O` (stereo not given) [Streptomycin] had a cell number of 105.

On to `N#Cc1ccc(C(c2ccc(C#N)cc2)n2cncn2)cc1` [Letrozole], for which the cell number was found to be 100.

The compound `O=C1OC(C(O)CO)C(O)=C1O` (stereo not given) [Ascorbic acid] showed a cell number of 100.

Compound `CC(C)S(=O)(=O)N[C@H]1CCOC[C@@H]1c1ccc(-c2ccc(C#N)s2)cc1` returned a cell number of 100.

In the case of `Cc1ccc(=O)n(-c2ccccc2)c1` [Pirfenidone], the cell number turned out to be 102.
